A selection: hits, their analogues and other compounds. The true share with any hit is near 5%.
EBI2 antag: antagonists of human EBI2 receptor; P32249; EBI2 beta-arrestin recruitment, luminescence, 7a,25-OHC stimulated; inhibition, % at 5 µM; 360,000 tested, 0.81% active; in the data active = inhibition above about 38%;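 also: enzyme fragment complementation signal reports receptor beta-arrestin coupling in cells; 0% = agonist plus DMSO wells and 100% = wells without agonist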
SENP7 block: SENP7 protease inhibition | recombinant SENP7, Z-RLRGG-aminoluciferin luminescence, 40 min | inhibition, % at 5 µM | 330,000 tested, 1.5% active | AID 434973;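 active = inhibition above about 50% at the single test dose, limit read from the data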;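 also: plate controls were DMSO with enzyme for no effect and no enzyme buffer wells for full effect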
AHR activator: human AHR activation; 320,000 tested, 2.5% active; AID 2796; P35869; AHR-responsive luciferase reporter cells, luminescence; activation, % at 5 µM; in the data active = activation above about 47%;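 also: 0% = vehicle wells and 100% = reference agonist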
SENP8 block-1: SENP8 protease inhibition; inhibition, % at 10 µM; purified SENP8, Z-RLRGG-aminoluciferin cleavage, luminescence; 330,000 tested, 1.2% active; in the data active = inhibition above about 50%
Target sequence (Q96LD8 whole entry, looked up): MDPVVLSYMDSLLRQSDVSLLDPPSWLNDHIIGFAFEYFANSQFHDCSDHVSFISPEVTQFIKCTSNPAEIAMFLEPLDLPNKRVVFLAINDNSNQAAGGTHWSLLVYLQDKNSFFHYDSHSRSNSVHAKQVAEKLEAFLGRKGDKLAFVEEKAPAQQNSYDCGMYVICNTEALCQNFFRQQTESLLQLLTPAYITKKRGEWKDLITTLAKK
SENP8 block-2: SENP8 (human) protease inhibition. Q96LD8. recombinant SENP8, Nedd8 substrate fluorescence. inhibition, % at 20 µM. 360,000 tested, 0.64% active. AID 602440; in the data active = inhibition mostly above about 40%, no sharp cut-off; inactive = mostly below about 27%
SENP6 inh: blocks the human protease SENP6; 330,000 tested, 1.8% active; Recombinant SENP6 catalytic domain, aminoluciferin luminescence; Q9GZR1; inhibition, % at 10 µM;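 active = inhibition above about 50% at the single tested dose, limit read from the data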;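 also: plate controls were DMSO wells with enzyme for no effect and DMSO wells lacking enzyme for full effect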
Target sequence (Q9GZR1 628-1112 limits assumed): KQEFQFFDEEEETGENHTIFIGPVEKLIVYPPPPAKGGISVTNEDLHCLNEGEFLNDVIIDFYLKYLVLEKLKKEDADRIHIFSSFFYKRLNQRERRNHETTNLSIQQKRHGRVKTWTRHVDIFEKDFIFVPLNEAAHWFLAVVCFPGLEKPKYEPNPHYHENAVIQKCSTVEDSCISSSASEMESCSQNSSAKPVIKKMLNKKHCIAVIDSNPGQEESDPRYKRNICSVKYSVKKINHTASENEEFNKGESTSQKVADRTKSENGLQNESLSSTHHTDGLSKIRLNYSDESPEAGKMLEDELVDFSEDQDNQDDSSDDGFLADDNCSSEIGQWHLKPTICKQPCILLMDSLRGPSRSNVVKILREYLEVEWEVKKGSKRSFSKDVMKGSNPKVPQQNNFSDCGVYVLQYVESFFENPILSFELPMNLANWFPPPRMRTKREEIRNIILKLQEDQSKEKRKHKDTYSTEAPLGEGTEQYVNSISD
SENP8 confirm: confirmation of human SENP8 protease inhibitors | shares compounds with SENP7 block | Recombinant SENP8, Z-RLRGG-aminoluciferin luminescence, 60 min | inhibition, % at 12.5 µM | 6,200 tested, 40% active | AID 488912;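 active = mean inhibition across replicates above about 50%, limit read from the data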
SENP6 confirm: human SENP6 inhibition, confirmed; shares compounds with SENP7 block; recombinant SENP6, Z-RLRGG-aminoluciferin luminescence; inhibition, % at 12.5 µM; 6,200 tested, 58% active
SENP7 confirm: confirmation of human SENP7 protease inhibitors. shares compounds with SENP7 block. recombinant SENP7, Z-RLRGG-aminoluciferin luminescence, 40 min. inhibition, % at 12.5 µM. 6,200 tested, 69% active. AID 488917
Casp3 select: inhibits human caspase-3 in SENP selectivity test; 6,200 tested, 60% active; inhibition, % at 12.5 µM; AID 488918; shares compounds with SENP7 block; purified caspase-3, Z-DEVD-aminoluciferin luminescence, 60 min;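 active = mean inhibition above about 50%, limit read from the data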;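 also: plate controls were enzyme with DMSO for no effect and wells without caspase-3 for full effect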
Luc interf: luminescence interference (SENP counter-screen); shares compounds with SENP7 block; Pre-incubated SENP8/Z-RLRGG-aminoluciferin, luciferase luminescence interference; inhibition, % at 12.5 µM; 6,200 tested, 39% active; AID 488919;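 active = mean inhibition above about 50% when retested at one dose, limit read from the data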;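 also: plate controls were DMSO wells with completed reaction for no effect and substrate without enzyme for full effect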
Starred values were filed as active, the others as inactive; · = no result given.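 The calls were made as follows, unless noted: active = mean inhibition above about 50% in the one-dose retest (limit read from the data); inactive = the rest.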

SMILES | EBI2 antag | SENP7 block | AHR activator | SENP8 block-1 | SENP8 block-2 | SENP6 inh | SENP8 confirm | SENP6 confirm | SENP7 confirm | Casp3 select | Luc interf
O=C(NC(c1ccccc1)c1ccc2ccccc2n1)C1CCN(CCOc2ccc(Cl)cc2Cl)CC1 (configuration not stated) | 39.5 | · | · | · | -6.0 | · | · | · | · | · | ·
Cc1ccc(NC(=O)c2ccc3c(c2)OCCO3)nc1 | -8.1 | 53.6* | -9.9 | 25.8 | 3.5 | 55.9* | 48.5 | 46.2 | 81.1* | 80.7* | 60.4*
CCCNS(=O)(=O)c1ccc(NC(=O)c2ccccn2)cc1 | 4.7 | 57.1* | -1.2 | 41.5 | 15.9 | 69.3* | 35.6 | 34.7 | 78.8* | 75.8* | 58.3*
Cc1ccc(C(=O)Nc2ccsc2C(=O)O)cc1 | 1.1 | 93.6* | 7.6 | 91.6* | 14.6 | 93.6* | 1.4 | 96.8* | 102.0* | 97.7* | 95.6*
O=C(O)c1ccc(N=NN2CCCCC2)cc1 | -5.7 | 45.0 | 5.0 | 49.7 | 6.5 | 68.2* | 53.8* | 46.8 | 84.9* | 57.0* | 66.4*
O=C(Nc1ccc2c(c1)OCCO2)c1ccco1 | -2.8 | 53.8* | 2.5 | 15.1 | 6.6 | 34.6 | 37.7 | 35.8 | 74.7* | 80.0* | 53.4*
C/C(=N\NC(=O)c1ccccc1NC(=O)c1ccc(Cl)cc1)c1ccncc1 | 1.3 | 97.1* | 20.9 | 89.1* | 11.4 | 96.8* | 24.1 | 96.3* | 100.6* | 97.7* | 18.4
Cc1ccc(-n2c(C)cc(C(=O)COC(=O)c3c(C)noc3C)c2C)cc1 | 2.1 | 52.4* | -1.1 | 45.0 | 16.2 | 68.4* | 52.0* | 58.2* | 81.7* | 58.9* | 31.6
N#Cc1cc(O)c(-n2nnc3ccccc32)cc1C#N | -7.3 | 0.6 | 6.9 | -8.8 | -492.0 | 7.9 | · | · | · | · | ·
Clc1cccc2sc(N3CCCCC3)nc12 | 2.2 | 20.6 | 0.8 | 3.4 | 8.8 | -0.9 | · | · | · | · | ·
CSc1nccc(N/N=C/c2ccccc2)n1 | -6.3 | 74.0* | -2.7 | 53.0* | 11.3 | 63.6* | 42.6 | 45.3 | 81.4* | 69.3* | 3.1
CCc1c(O)nc(SCC(=O)Nc2ccc(Cl)cc2)n(-c2ccccc2)c1=O | -4.1 | · | · | · | 7.7 | · | · | · | · | · | ·
CCOc1ccc(NC(=O)CN(c2ccc(OC)c(OC)c2)S(=O)(=O)c2ccc(C)cc2)cc1 | 8.7 | -5.5 | 2.9 | -3.0 | 14.9 | 10.2 | · | · | · | · | ·
CC1CCCC(NC(=O)CCCCCn2c(=S)[nH]c3ccsc3c2=O)C1C (configuration not stated) | -0.9 | · | · | · | 14.0 | · | · | · | · | · | ·
Cc1cc(C(=O)COC(=O)c2ccccc2O)c(C)n1CC1CCCO1 (configuration not stated) | 5.3 | 96.9* | -0.7 | 94.6* | -20.8 | 97.0* | 97.7* | 98.6* | 101.6* | 87.9* | 56.4*
O=C(Nc1ccc(O)cc1C(=O)O)c1cccs1 | -6.0 | 40.7 | 0.2 | 39.6 | 10.9 | 50.1* | 52.3* | 48.6 | 82.5* | 79.4* | 60.8*
Cc1ccc2nc(NC(=S)NC(=O)c3ccc(OC(C)C)cc3)sc2c1 | 7.7 | -9.4 | -1.8 | 1.2 | 12.8 | -5.6 | · | · | · | · | ·
O=C(Cc1csc(-c2ccccc2)n1)NCc1cccs1 | -4.3 | -6.6 | 12.9 | -6.3 | -2.7 | -4.7 | · | · | · | · | ·
COc1ccc2c(c1)C(=O)c1ccccc1CO2 | 3.1 | -5.2 | 2.6 | 23.1 | -10.7 | 56.2* | 70.4* | 74.5* | 91.1* | 66.8* | 67.3*
CCCOc1ccc(-c2nnc(-c3ccco3)o2)cc1 | -1.2 | 87.4* | 1.4 | 78.4* | -193.1 | -7.6 | 4.3 | 45.2 | 59.1* | 46.3 | 15.4
CCOc1ccc2nc(N/C(N)=N/C(=S)Nc3ccc(C)c(C)c3)nc(C)c2c1 | 17.1 | 9.4 | 7.8 | 3.1 | -207.2 | 4.8 | · | · | · | · | ·
CCCCOc1ccc(-c2cc(C(=O)NNC(=S)NCC)c3ccccc3n2)cc1 | 13.7 | 93.0* | -8.4 | 93.8* | -268.6 | 100.8* | 98.4* | 99.4* | 103.0* | 98.1* | 64.7*
COc1ccc(OC(=O)Nc2ccccc2)cc1 | -3.0 | -8.1 | 0.1 | 83.1* | 9.5 | 81.9* | 1.9 | 87.6* | 99.7* | 91.6* | 85.5*
O=C(CSc1ccc(-c2ccc(F)cc2)nn1)N1CCCCC1 | -4.1 | 62.7* | 5.9 | 29.4 | 12.6 | 67.7* | 38.2 | 37.7 | 78.4* | 80.4* | 58.3*
CSc1nc(O)c(C(c2ccc(F)cc2)c2c(O)nc(SC)[nH]c2=O)c(=O)[nH]1 | -2.6 | 1.4 | -1.1 | 9.1 | 16.9 | -3.5 | · | · | · | · | ·
SMILES | EBI2 antag | SENP7 block | AHR activator | SENP8 block-1 | SENP8 block-2 | SENP6 inh | SENP8 confirm | SENP6 confirm | SENP7 confirm | Casp3 select | Luc interf
Cc1coc(C)c1C(=O)Nc1ccc2ccccc2c1 | 3.7 | 48.9 | · | 26.7 | -1.8 | 65.8* | 49.3 | 45.0 | 79.4* | 52.4* | 60.0*
CC(=O)[C@@]1(O)Cc2c(O)c3c(c(O)c2[C@H](O[C@H]2C[C@H](N)[C@H](O)[C@H](C)O2)C1)C(=O)c1ccccc1C3=O | 16.1 | · | · | · | 28.7 | · | · | · | · | · | ·
CCc1ccc(OC(=O)Nc2ccccc2)cc1 | 4.0 | 37.6 | · | 78.1* | 4.5 | 86.2* | 91.1* | 90.8* | 98.5* | 82.3* | 78.3*
O=C(Nc1ccccc1C(=O)O)c1ccccc1 | -4.3 | -0.5 | 3.2 | 21.4 | -3.2 | 29.9 | · | · | · | · | ·
O=C1/C(=C/c2ccccc2)CCC1C1CCCC1 (configuration not stated) | -12.0 | 63.8* | 1.3 | 0.2 | 15.2 | 72.8* | 4.4 | 5.5 | 22.0 | 28.7 | 22.8
CCN(CC)CCn1c(=N)n(CCO)c2ccccc21 | -5.9 | 10.9 | -1.1 | -5.3 | 28.5 | -28.1 | · | · | · | · | ·
Cc1nc([N+](=O)[O-])cn1CC(=O)Nc1ccc([N+](=O)[O-])cc1 | -5.0 | 3.2 | 0.6 | 2.9 | 1.0 | 15.2 | · | · | · | · | ·
O=C(CCc1c[nH]c2ccccc12)NCCc1ccccc1 | 6.7 | 2.9 | 0.6 | 3.2 | 12.8 | -8.2 | · | · | · | · | ·
CC(C)(C)n1nnnc1C(c1cccnc1)N1CCN(c2ccccc2)CC1 (configuration not stated) | -7.1 | -9.8 | -1.3 | -3.0 | 18.2 | -20.2 | · | · | · | · | ·
COc1cc(NC(=O)c2ccccc2Cl)c2ncccc2c1 | -0.6 | 1.0 | 19.8 | -6.2 | -5.6 | 0.1 | · | · | · | · | ·
CSC(=NS(=O)(=O)c1ccccc1)NNC(=O)c1c(-c2c(Cl)cccc2Cl)noc1C | 2.7 | · | · | · | 6.0 | · | · | · | · | · | ·

Bioassay records from PubChem.
